Only some compounds are listed: those with a hit (about 1.8% of all), similar ones and a draw of the others.
Yp Topo-I inh – Y. pestis Topo-I inhibition via cleavage products; Y. pestis Topo-I cleavage product accumulation, plate reader; activity, % at 10 µM; 360,000 tested, 0.064% active; AID 504884; in the data active = activity above about 50%, passing the limit was not always enough
DUSP3 inh – blocks human VHR1 dual specificity phosphatase; recombinant VHR phosphatase, pNPP absorbance; P51452; inhibition, % at 13.3 µM; 290,000 tested, 0.52% active; AID 1654; in the data active = inhibition above about 50%
Target sequence (P51452 whole entry, looked up): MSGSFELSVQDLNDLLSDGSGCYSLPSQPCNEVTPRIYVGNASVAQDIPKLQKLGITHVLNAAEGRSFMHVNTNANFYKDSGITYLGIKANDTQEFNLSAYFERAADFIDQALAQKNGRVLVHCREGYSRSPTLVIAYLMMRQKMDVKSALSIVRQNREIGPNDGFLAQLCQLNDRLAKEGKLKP
MazEF act – activators of E. coli MazEF toxin-antitoxin RNase; P0AE70; FAM/BHQ RNA-DNA oligo cleavage fluorescence, 5 h; activation, % at 20 µM; 350,000 tested, 0.32% active; in the data active = activation above about 50%
Target sequence (P0AE70 whole entry, looked up): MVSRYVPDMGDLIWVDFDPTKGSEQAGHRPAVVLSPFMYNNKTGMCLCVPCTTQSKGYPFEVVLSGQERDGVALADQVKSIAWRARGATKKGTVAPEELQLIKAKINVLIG
CCHF vOTU inh – CCHFV vOTU protease inhibition | inhibition, % at 11.5 µM | AID 651958 | 370,000 tested, 0.55% active | Pep-AMC fluorescence; in the data active = inhibition above about 30%
Vc quorum ag – quorum light induction in luxS cqsA deficient V. cholerae. activation, % at 18.7 µM. AID 588436. 350,000 tested, 0.16% active. V. cholerae BH1578 lux reporter, luminescence, 6 h; in the data active = activation mostly above about 9.7%, no sharp cut-off
PrPC TRFRET – inhibitors of human cell surface prion protein PrPC; P04156; TR-FRET read-out; inhibition, % at 13.8 µM; 370,000 tested, 0.43% active; AID 720596; in the data active = inhibition above about 24%
A number is an active result; – = inactive; · = not tested or not shown; ! = repeats disagree.

SMILES	Yp Topo-I inh	DUSP3 inh	MazEF act	CCHF vOTU inh	Vc quorum ag	PrPC TRFRET
COc1ccc(S[C@]2(C(=O)N(C)C)CC(=O)N[C@@H]2c2ccc(OC)cc2)cc1	·	·	·	–	·	–
CCOc1ccc(NS(=O)(=O)c2ccc(C(=O)NCC(c3ccco3)N3CCCC3)cc2)cc1 (centres undefined)	–	·	52	–	–	–
CC(Oc1ccc(Cl)cc1)C(=O)Nc1ccccc1N1CCOCC1 (centres undefined)	–	·	–	–	–	–
CCC(C)(C)C(=O)N1CCc2cc(S(=O)(=O)N(C)Cc3ccco3)ccc21	·	·	·	–	·	–
COc1ccc(NC(=O)N(C)C[C@@H]2OCc3cnnn3CCCC(=O)N([C@H](C)CO)C[C@@H]2C)cc1	–	·	–	–	–	–
CCCOc1cc2c(C#N)c(N3CCCC3)nc(N)c2c(N)n1	–	·	63	–	–	–
CCc1cc(C(=O)N2CCCC(C(=O)c3cccc(OC(C)C)c3)C2)n(C)n1 (centres undefined)	–	–	–	–	–	–
COc1cc2[nH]c3c(=O)n(CCN4CCCCC4)cnc3c2cc1OC	–	53.4	–	–	–	–
CC1(C)CC(=O)C(N=Nc2cc3c(cc2[N+](=O)[O-])OCCO3)=C(O)C1	–	–	93	–	–	–
CSc1nnnn1CCn1nnnc1SC	–	–	–	–	–	36
N/C(=N\OC(=O)c1ccccc1F)c1cccc([N+](=O)[O-])c1	–	51	–	–	–	–
Cc1ccc2oc(=O)c3cc(C(=O)NCCCN4CCCC(C)C4)sc3c2c1 (centres undefined)	–	51.2	–	–	–	–
CCCCn1c(O)c(/C=C2\C=Nc3ccccc32)c(=O)[nH]c1=O	–	–	255	–	–	–
O=C(N/N=C/c1c[nH]c2ccccc12)c1ccccc1Cl	–	57.3	–	–	–	–
CCc1ccc(C2=NN(C(=O)OC)C(O)(C(F)(F)F)C2)cc1 (centres undefined)	–	52	–	–	–	–
CC(=O)c1cc(-c2ccc(Oc3ccccc3)cc2)c(=O)n2c1CCC2	·	·	·	–	·	–
CC(COc1ccccc1C#N)CN1CCC(C(O)(c2ccccc2)c2ccccc2)CC1 (centres undefined)	·	·	·	–	·	–
O=C(NCc1ccc(F)cc1)Nc1nnc([C@H]2C[C@H](O)[C@@H](CO)O2)s1	–	·	·	–	–	–
COc1ccc(N(CC(=O)N/N=C/c2cccnc2)S(=O)(=O)c2ccccc2)c(OC)c1	–	53	–	–	–	–
CCOc1cc(N(CC)CC)ccc1/C=C(/C#N)c1nc2ccccc2[nH]1	–	–	132	–	–	–
CN1CCN(CC(=O)c2ccccc2F)CC1	–	–	–	–	–	–
CCCC1CCC2(CCC(=O)N2CCO)CC1 (centres undefined)	·	·	·	–	·	–
O=C(NCc1ccc(F)cc1)c1cc(C2CCCCN2C(=O)c2ccc(Cl)cc2)on1 (centres undefined)	–	·	·	–	–	–
CC(COc1cccc([N+](=O)[O-])c1)CN1CCC(C(O)(c2ccccc2)c2ccccc2)CC1 (centres undefined)	·	·	·	–	·	–
COc1cccc(N2CCN(c3nc(C)c(C)c(=O)[nH]3)CC2)c1	–	–	–	–	–	–
SMILES	Yp Topo-I inh	DUSP3 inh	MazEF act	CCHF vOTU inh	Vc quorum ag	PrPC TRFRET
Cc1c(C=NNC(=O)c2ccc(Br)cc2)c2ccccn2c1C(=O)c1ccncc1	–	·	59	–	–	–
N#CCCn1c(-c2nonc2NC(=O)c2ccccc2Cl)nc2ccccc21	–	–	81.2	–	–	–
CCCN1CCN(CCCNC(=O)c2cc3c(=O)oc4ccc(C)cc4c3s2)CC1	–	50.2	–	–	–	–
CC(OC(=O)c1nn(C(C)C)c(=O)c2ccccc12)C(=O)Nc1ncc(Cl)cc1Cl (centres undefined)	–	60	–	–	–	–
COc1cc(C(=O)N(C)C2CCCCC2)cc(OC)c1OC	–	·	–	–	–	–
COc1ccc(-c2ccc(/C=C3/C(=N)N4C=CSC4=NC3=O)o2)c([N+](=O)[O-])c1	–	–	445	–	–	–
O=C(C1CCCN1S(=O)(=O)c1ccc(Cl)s1)N1CCN(c2ccccc2)CC1 (centres undefined)	·	·	·	–	·	–
C=CCOc1c(Br)cc(/C=C2\SC(=Nc3ccccc3)NC2=O)cc1OC	57	–	–	–	–	–
Cc1nnc(SCC(=O)NCc2ccc3c(c2)OCO3)s1	–	–	–	–	–	–
Cc1ccc(-c2cc(C(=O)Nc3ccc(S(=O)(=O)Nc4onc(C)c4C)cc3)c3ccccc3n2)cc1	–	54	–	–	–	–
O=C(CSc1nc2ccccc2nc1N1CCOCC1)N1CCN(S(=O)(=O)c2cccc([N+](=O)[O-])c2)CC1	·	·	·	–	·	–
COc1ccc2nc(SCC(=O)Nc3nonc3C)[nH]c2c1	–	–	–	–	–	–
Cc1cc(Cl)ccc1OC(C)C(=O)Nc1ccccc1N1CCOCC1 (centres undefined)	63	–	–	–	–	–
COc1ccc(CCNC2CC(=O)N(CCc3ccccc3)C2=O)cc1 (centres undefined)	–	–	–	–	–	–
O=C(NN1C(=O)c2ccccc2NC1c1ccc([N+](=O)[O-])o1)c1ccc(Br)cc1 (centres undefined)	–	–	63.6	–	–	–
CCOC(=O)C(Cc1ccccc1)P(=O)(OCC)OCC (centres undefined)	·	·	·	·	·	–
CCc1[nH]nc(C(=O)N2CCCC(C(=O)c3cccc(OC(C)C)c3)C2)c1C (centres undefined)	–	56	–	–	–	–
COc1cc(OC)c(C2Nc3cccc4cccc(c34)N2)c(OC)c1	–	53	–	–	–	–
Cc1c(C(=O)N/N=C/c2ccccc2Cl)[nH][nH]c1=O	·	·	·	–	·	–
CCOc1ccccc1N(C)C(=O)c1cn(C)c(=O)c2ccccc12	–	51	–	–	–	–
Cn1c(Cc2cccs2)nnc1SCC(=O)Nc1ccc2c(c1)OCCO2	·	·	·	–	·	–
CCc1ccc(CCC(=O)Nc2ncc(Cc3ccccc3Cl)s2)o1	–	60	–	–	–	–
CNc1ncc(C(=O)c2ccccc2)s1	–	–	–	–	–	–
CCOCCCNC(=O)c1cc2cc3cc(OC)ccc3nc2o1	–	53.0	–	–	–	–
Cc1ccc(C)c(OCCn2cc(/C=C(\C#N)C(=O)NCC3CCCO3)c3ccccc32)c1 (centres undefined)	–	–	–	–	–	–
SMILES	Yp Topo-I inh	DUSP3 inh	MazEF act	CCHF vOTU inh	Vc quorum ag	PrPC TRFRET
O=[N+]([O-])c1ccc(/C=C/c2ccc3cccc(O)c3n2)cc1	–	–	92	–	–	–
COCCCNC(=O)C[C@H]1C[C@@]2(C(=O)OC)C(=C[C@H](COCc3ccccc3)O[C@@H]2C)N(CCc2ccc(OC)c(OC)c2)C1=O	·	·	·	–	·	–
COC(=O)[C@]12C[C@H](CC(=O)NCc3ccc(OC)c(OC)c3)C(=O)N(Cc3ccco3)C1=C[C@H](C(C)(C)C)O[C@@H]2C	·	·	·	–	·	–
CC(C)NC(=O)NC1CCN(CC(=O)Nc2ccc3c(c2)OCCO3)CC1	·	·	·	–	·	–
Cc1ccc(Cl)cc1C1=CC(=O)C[C@H](c2ccc(F)cc2)C1	69	·	–	–	–	–
Cc1cccc(NC(=O)Cn2c(=O)n(Cc3ccco3)c(=N)c3c4c(sc32)COC(C)(C)C4)c1	–	52	–	–	–	–
O=C1CC(=O)N(Cc2ccccc2)C(=O)N1Cc1ccccc1	–	·	–	–	–	–
O=C(c1ccco1)N1CCN(C(=O)C2CC(c3ccc(Cl)cc3)=NO2)CC1 (centres undefined)	–	59	–	–	–	–
